# Assay outcomes as filed in PubChem.
# VP16 counter: inhibits Gal4-VP16 luciferase reporter, ROR gamma counter-screen; Drosophila S2 Gal4-VP16 UAS-luciferase, luminescence, 20 h; Potency, µM (doses to about 53.6 µM), without a hit: at the top dose activity, negative = inhibition, actives largely listed as inhibitors; hit rate 3.5% among 310,000;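 also: Gal4-VP16 expression switched on by copper sulfate through the metallothionein promoter; potency is read from the fitted curve at half-maximal effect; nearly all actives have a fitted effect of over 50% in size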
# ELG1 repair inh: inhibitors of ELG1-dependent DNA repair in HEK293T cells; HEK293T ELG1-luciferase reporter, luminescence, 16 h; DNA damage induced by 5-fluorouridine; Potency, µM (titrated, usually from 46.1 µM), without a hit: top-dose activity change, negative = inhibition, usual class: inhibitors; hit rate 2.3% among 330,000; AID 504467; also: potency is read from the fitted curve at half-maximal effect; nearly all actives have a fitted effect of over 55% in size
#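 Luminescence from the luciferase reporter, measured 30 min after ONE-Glo reagent at room temperature, was the read-out. Beforehand, 2,000 cells per well were exposed for 16 hr at 37 °C to 5-fluorouridine together with compound or vehicle.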
# TDP1 cell CPT: growth inhibition of DT40 Tdp1-/-;hTDP1 cells with camptothecin (screen for TDP1 inhibitors); AID 686979; hit rate 12% among 420,000; chicken DT40 Tdp1-/-;hTDP1 cells + 20 nM CPT, ATP luminescence, 48 h; Potency, µM (top dose mostly 46.2 µM), for inactives: at the top dose activity change, negative = growth inhibition, hits mostly inhibitors; also: potency is read from the fitted curve at half-maximal effect; nearly all actives have a fitted effect of over 55% in size
#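 Chicken DT40 Tdp1-/- cells complemented with human TDP1, 400 cells/well, exposed to compounds plus 20 nM camptothecin for at least 48 h at 37 C; viability read as ATP content by CellTiter-Glo luminescence.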
# RORgamma inh: ROR gamma (mouse) transcription inhibition. Drosophila S2 Gal4-RORgamma UAS-luciferase reporter, 20 h. hit rate 5.4% among 310,000. P51450. Potency, µM (top dose mostly 53.6 µM), for the others: at the highest dose activity change, negative = inhibition, actives largely listed as inhibitors. AID 2551; also: potency is read from the fitted curve at half-maximal effect; nearly all actives have a fitted effect of over 60% in size
# Target sequence (P51450 whole entry, looked up, the tested form may be a part): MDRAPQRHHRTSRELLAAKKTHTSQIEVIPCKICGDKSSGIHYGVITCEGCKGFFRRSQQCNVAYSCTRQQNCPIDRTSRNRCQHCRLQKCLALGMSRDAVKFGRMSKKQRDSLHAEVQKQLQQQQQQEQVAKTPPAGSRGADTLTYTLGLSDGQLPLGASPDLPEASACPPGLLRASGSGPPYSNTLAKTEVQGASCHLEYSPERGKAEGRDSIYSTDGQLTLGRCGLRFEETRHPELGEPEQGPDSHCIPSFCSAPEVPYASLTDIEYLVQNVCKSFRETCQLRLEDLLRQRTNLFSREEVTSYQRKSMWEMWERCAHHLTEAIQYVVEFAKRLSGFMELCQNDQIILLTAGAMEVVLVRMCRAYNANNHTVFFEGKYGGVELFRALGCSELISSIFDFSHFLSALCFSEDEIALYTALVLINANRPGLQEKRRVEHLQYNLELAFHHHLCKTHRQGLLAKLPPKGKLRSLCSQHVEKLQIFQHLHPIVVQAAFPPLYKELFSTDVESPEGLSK
#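 Luciferase reporter read in Schneider cells carrying Gal4-RORγ (mouse) and UAS-Photinus luciferase; cells given compound 1 h before 700 uM copper sulfate induction, then incubated 20 h at ambient temperature.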
# TDP1 cell noCPT: qHTS for Inhibitors of human tyrosyl-DNA phosphodiesterase 1 (TDP1): qHTS in cells in absence of CPT | Potency, µM (highest dose often 46.2 µM), inactives show top-dose activity change, negative = growth inhibition, actives largely listed as inhibitors | DT40 Tdp1-/- hTDP1 cells, no CPT, ATP luminescence, 48 h | hit rate 15% among 420,000; also: potency is read from the fitted curve at half-maximal effect; nearly all actives have a fitted effect of over 55% in size
#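 A cellular qHTS used chicken DT40 cells lacking endogenous Tdp1 but carrying stably transfected human TDP1. Compounds were applied without camptothecin, and cell growth kinetics were judged by ATP-dependent luminescence after ≥48 hr.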
# IL1B secr inh: inflammasome signaling inhibition, IL-1 beta readout; THP-1 LPS/ATP IL-1B secretion, AlphaLISA, 16 h; active compounds read low; activity change, % at 57.5 µM; hit rate 4.7% among 360,000; AID 743279; in the data active = activity change below about -50%; inconclusive = mostly about -30% to -49%
#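 THP-1 cells pretreated 1 hr with compounds (up to 57.5 uM final), then stimulated with LPS (250 ng/mL final) plus ATP (1.25 mM final); secreted IL-1B measured by AlphaLISA after 16 hr, decreased signal indicating inhibition.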
# * marks the source's active call; other numbers are inactive results; ? = inconclusive; . = not tested or not shown; ! = not confirmed by another sample; [ ] = remark or other dose. Only some compounds are listed: those with a hit (about 21% of all), similar ones and a draw of the others. Unless noted, calls follow the shape of the dose curve; as a rule, active = well fitted curve in the direction sought with a large enough effect; inconclusive = small, poorly fitted or top-dose-only effect, or another doubt; inactive = no such curve, though single readings can be large; an effect the other way counts as inactive or inconclusive. % is scaled to controls: 0 for no effect and ±100 for the full control effect.
SMILES,VP16 counter,ELG1 repair inh,TDP1 cell CPT,RORgamma inh,TDP1 cell noCPT,IL1B secr inh
CCOC(=O)C1=C(N)Oc2cc(O)ccc2C1c1ccc([N+](=O)[O-])cc1 (stereo not drawn),?,-4.1%,0.5%,9.2%,-16.9%,-69.8*
COC(=O)c1cnc(Oc2ccc(NC(=O)NC(=O)c3c(F)cccc3F)cc2)cc1C(F)(F)F,-7.7%,-4.9%,-6.3%,-17.3%,?,35.1
CC(C)c1ccc(-c2cc(C(=O)N3CCOCC3)c3cc(Br)ccc3n2)cc1,8.0%,?,?,?,?,-72.7*
CCCNC(=O)CN1C(=O)c2ccccc2Sc2ncccc21,-4.1%,0.4%,3.9%,-10.6%,-12.0%,0.7
COc1ccccc1Nc1nc(NCc2ccco2)c2ccccc2n1,?,20.6µM*,?,12.4%,20.6µM*,.
CCc1cc(C(=O)N2CCCC(C(=O)c3ccc(Oc4ccccc4)cc3)C2)n(C)n1 (stereo not drawn),-13.3%,?,10.3µM*,?,14.6µM*,-60.7*
CC(C)C[C@@H]1COc2cccc(N3CCSCC3)c2S(=O)(=O)N1,.,.,-13.7%,.,-27.8%,15.1
COc1ccc(NC(=O)CCS(=O)(=O)c2ccc(OC)cc2)cc1,?,-2.4%,-26.9%,12.2%,?,-4.0
Cc1cccc(NC(=O)CN2CCN(CC(=O)NCc3ccc(Cl)cc3Cl)CC2)c1C,.,-0.2%,23.1µM*,.,?,2.0
Cc1ccc(NC(=S)NCCc2ccc(F)cc2)c(C)c1,5.01µM*,5.4%,-9.0%,4.47µM*,?,-12.9
Cc1cccc(C(=O)NCc2nc(-c3cccc(NC(=O)c4ccoc4C)c3)oc2C)n1,.,.,2.1%[9.04 µM],.,13µM*,.
O=C(Oc1c(-c2ccccc2)oc2ccccc2c1=O)c1ccccc1,?,17.9%,?,?,10.3µM*,0.0
CC1(C(=O)Nc2cccc(C(F)(F)F)c2)Cc2c(-c3cccc(C(N)=O)c3)ccnc2O1 (stereo not drawn),.,.,-99.6%,.,6.51µM*,24.2
COc1ccc(NC(=O)c2ccc3c(c2)CCN3S(=O)(=O)c2ccccc2)cc1,-9.5%,?,?,42.6%,?,-56.1*
S=C(NCCc1ccccn1)Nc1ccccc1,?,?,-20.9%,20µM*,-11.9%,-13.9
CCCCNc1c(-c2ccc(SC3CCCCC3)c(OC)c2)nc2ccc(Cl)cn12,.,-12.3%,?,.,16.4µM*,-19.3
CC(=O)c1cccc(NC(=S)Nc2ccn(Cc3cccc4ccccc34)n2)c1,5.01µM*,?,?,2.82µM*,?,-5.3
CCCc1ccccc1OCCNC(C)=O,.,?,18.4µM*,3.1%[0.365 µM],18.4µM*,0.0
CNC(=S)NCCCc1ccccc1,?,8.2%,3.8%,15.8µM*,3.1%,3.2
OCc1cccc(-c2csc(C(O)c3ccccc3)n2)c1 (stereo not drawn),.,.,?,.,-13.0%,39.7
CCOC(=O)C(C(=O)Cc1ccccc1)c1ccccc1 (stereo not drawn),.,.,5.7%,.,-12.5%,-2.0
COc1ccc(S(=O)(=O)N=Nc2c(O)[nH]c3ccccc23)cc1,3.0%,-23.5%,-4.0%,19.2%,2.0%,17.9
CCc1ccccc1NC(=O)C/C(C)=N/NC(=O)COc1ccccc1C,?,12.2%,-2.6%,11.2µM*,1.7%,3.0
CCOc1ccc(C2CC(=O)c3c([nH]c(C(=O)OC)c3C)C2)cc1OC (stereo not drawn),-12.5%,.,-0.7%,28.9%,-26.6%,15.8
O=c1c2ccccc2c(C=NCc2ccccn2)c(O)n1-c1ccccc1Cl,?,-16.3%,-3.4%,11.2µM*,-22.4%,1.2
SMILES,VP16 counter,ELG1 repair inh,TDP1 cell CPT,RORgamma inh,TDP1 cell noCPT,IL1B secr inh
COc1cccc(C(=O)c2ccccc2NC(C)=O)c1,.,.,5.8%,.,?,26.9
CCCn1c(COc2cccc(C)c2)nc2ccccc21,.,.,?,.,20.6µM*,.
COc1ccc(N(C(=O)COc2ccc(Br)cc2)S(=O)(=O)c2ccc(C)cc2)cc1,.,.,?,.,20.6µM*,.
COC(=O)[C@@H]1CC[C@H](C)[C@@H](c2ccc(C)cc2)N1C(=O)c1ccc(/C=N\O[C@@H](C)CN2CCCCc3nc(C)c(C)cc32)cc1,-2.4%[10 µM],.,.,-14.3%[10 µM],.,.
COc1cccc(CNC(=O)CSC2=Nc3ccccc3C3=NC(C(C)C)C(=O)N23)c1 (stereo not drawn),.,.,1.9%,.,-24.9%,.
Cc1ccc2c(=O)cc(C(=O)Nc3nnc(CC(C)C)s3)oc2c1C,.,.,22.5%,.,2.3%,.
O=C(O)c1c(Sc2ccccc2)c2cc(Cl)ccc2n1Cc1ccc(Cl)cc1,-23.5%,.,.,19.2%,.,.
O=C(NCCSc1ccc(Br)cc1)c1ccccc1,-2.4%,1.2%,-8.3%,-0.3%,-20.8%,-10.1
N#Cc1cnc(=S)n(-c2cc(C(F)(F)F)cc(C(F)(F)F)c2)c1N,.,.,?,.,?,9.4
C[C@H](CO)N1C[C@H](C)[C@@H](CN(C)S(=O)(=O)c2ccccc2)Oc2ccc(NC(=O)NC3CCCCC3)cc2C1=O,.,-8.3%,?,.,20.6µM*,-0.9
CC(=O)N1CCN(Cc2nc3cc([N+](=O)[O-])ccc3n2C)CC1,7.7%,3.6%,6.51µM*,0.5%,?,7.1
CO[C@@H]1COC(=O)[C@H](CCSC)NC(=O)C/C=C\[C@@H](C)COC(=O)[C@@H]2CCCN2C(=O)C/C=C\[C@H]1C,-6.1%[10 µM],.,.,-8.7%[10 µM],.,.
CC(Cc1cccs1)NC(=O)Nc1ccc([N+](=O)[O-])cc1 (stereo not drawn),15.1%,-7.9%,?,?,16.4µM*,-13.7
Cc1ccc(Cn2c(Cc3ccccc3)nc3ccccc32)cc1,?,9.9%,18.4µM*!,8.91µM*,16.4µM*,7.9
c1ccc(CSc2nnc(-c3ccco3)n2Cc2ccco2)cc1,?,0.0%,?,?,23.1µM*,3.5
